The source of these data is PubChem BioAssay.

Structures are written as SMILES. Calls of active or inactive are those of the source. Unless noted, the rule behind the calls is not given here.

Assay [1] is described as follows: anti-His antibody binders, primary screen, artefact control for SMM control protein annotation, biochemical, small-molecule microarray, 635 nm fluorescence (AID 1128).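 Note: score merges feature fluorescence with signal-to-noise for each printed compound spot.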 The conditions noted are these: anti-His Alexa647 antibody binding, higher = more signal.
In assay [2] the test system is Human papillomavirus type 1a E7 protein (residues 1-88). Description: HPV1a E7 small-molecule binders, primary screen, biochemical, small-molecule microarray, residues 1-88, 635 nm (AID 1129). Particulars: small-molecule microarray binding, fluorescence 635 nm; higher = more signal.
Assay [3] concerns the target Focal adhesion kinase 1 (Homo sapiens) (UniProt Q05397). Description: small-molecule microarray binders of FAK, primary screen, biochemical, 635/667 nm fluorescence, BSA, DTT (AID 1130).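 Note: composite of spot emission at 667 nm and signal to noise over triplicate slides.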 The conditions noted are these: PTK2 binding, 635 nm fluorescence, higher = more signal.
Assay [4] deals with Fibrinogen (Alexa647-labelled). Description: fibrinogen binders on compound microarrays, profiling panel, artefact control for SMM control-protein annotation, biochemical, small-molecule microarray, 635/667 nm fluorescence (AID 1131).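 Note: z-score merges 667 nm fluorescence with per-spot signal-to-noise over triplicate slides.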 Particulars: fibrinogen-A647 binding fluorescence, higher = more signal.
For assay [5], the target named is Follistatin (Homo sapiens) (UniProt P19883). Description: follistatin binders on small-molecule microarrays, primary screen, biochemical, small-molecule microarray, 635/667 nm fluorescence (AID 1132). The conditions noted are these: FST binding, 635 nm fluorescence, higher = more signal.
Assay [6] deals with Fibroblast growth factor 2 (Homo sapiens) (UniProt P09038). Kind of assay: FGF2 binders on small-molecule microarrays, primary screen, biochemical, small-molecule microarray, 635/667 nm fluorescence (AID 1133). The conditions noted are these: small-molecule microarray binding, FGF2, fluorescence 635/667; higher = more signal.
Assay [7] can be described thus: mitochondrial membrane potential change in A549 cells, profiling panel, cell-based, JC-1 fluorescence, basal, 24 h, 100 nL (AID 1138).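 Note: A549 lung adenocarcinoma cells under basal conditions with no added stimulus; test concentration not given here.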 Particulars: higher = more signal.
The test system of another assay is Lefty1. Kind of assay: Lefty1 binders on small-molecule microarrays, primary screen, biochemical, small-molecule microarray, 635/667 nm fluorescence (AID 1139). Particulars: small-molecule microarray binding, fluorescence 635/667; higher = more signal.
Assay [8] relates to wheat germ agglutinin (Triticum aestivum), Alexa647-labelled. Description: wheat germ agglutinin binders on compound microarrays, profiling panel, artefact control for SMM control-protein annotation, biochemical, small-molecule microarray, 635/667 nm fluorescence (AID 1140).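 Note: score merges 667 nm feature emission with signal to noise over triplicate slides.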 The conditions noted are these: WGA-A647 binding, 635 nm fluorescence, higher = more signal.
Assay [9] concerns the target Luciferin 4-monooxygenase (Photinus pyralis) (UniProt P08659). Description: firefly luciferase enzyme inhibitors, primary screen, biochemical, luminescence, purified enzyme, 2006 set (AID 1141).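 Note: cell-free assay with purified firefly luciferase at 100 ng per well in PBS; test concentration not given here.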 The conditions noted are these: SteadyGlo luminescence, 30 min, higher = more signal, called active from +8 up or from −8 down.
The test system of assay [10] is Wnt5a (protein binding on small-molecule microarray). Description: Wnt5a binders on small-molecule microarray, primary screen, biophysical, 635/667 nm fluorescence (AID 1142).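 Note: fluorescence read at 667 nm with signal to noise per printed feature.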 The conditions noted are these: 635 nm fluorescence, higher = more signal.
Assay [11] can be described thus: cell viability in Huh7 cells, primary screen, cytotoxicity control for HCV replication inhibitor project, CellTiter-Glo luminescence, basal, 48 h (AID 1143).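 Note: Huh7 hepatoma cells carrying a hepatitis C replication reporter with no stimulus; test concentration not given here.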 Particulars: Huh7 HCV replicon, higher = more signal, called active from +8 up or from −8 down. Background: ATP-based viability assays read luminescence as a measure of living cells.
Assay [12] in a line: P. aeruginosa biofilm formation inhibitors, primary screen, PAO1 strain, BacTiter-Glo luminescence, LB-PBS (AID 1144). Particulars: 12 h, higher = more signal.
Assay [13] in a line: CREB reporter modulators without forskolin, primary screen, cell-based, PC12, CRE-LacZ reporter, unstimulated (AID 1145). The conditions noted are these: no forskolin, luminescence, 4.5 h, higher = more signal, called active from +8 up or from −8 down.
The nature of assay [14]: CREB reporter modulators under forskolin, primary screen, cell-based, PC12, CRE-LacZ reporter, forskolin-stimulated (AID 1146).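 Note: PC12 cells with 6xCRE LacZ reporter stimulated by forskolin 10 µM; beta-galactosidase reporter signal reflecting CREB driven transcription.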 Particulars: luminescence, 4.5 h, higher = more signal, called active from +8 up or from −8 down.
In assay [15] the target is Streptavidin (Streptomyces avidinii) (UniProt P22629). Description: streptavidin binders on small-molecule microarray, primary screen, artefact control for SMM compound annotation, biophysical, 635/667 nm fluorescence (AID 1147).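 Note: signal reflects streptavidin binding to arrayed compounds as a control protein.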 The conditions noted are these: streptavidin binding, higher = more signal.
A short description of assay [16]: small-molecule binders of probe aInhba, primary screen, biochemical, small-molecule microarray, 635/667 nm fluorescence (AID 1148).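 Note: score merges 667nm spot fluorescence with signal-to-noise for antibody binding to printed compounds.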 The conditions noted are these: higher = more signal.
The target of assay [17] is Torsin-1A (Homo sapiens) (UniProt O14656). Description: torsin A binders from cell lysate, primary screen, small-molecule microarray, wild-type, 635/667 nm (AID 1149). The conditions noted are these: COS7 hTOR1A-WT lysate, 635 nm fluorescence, higher = more signal.
Assay [18] has the same target. Kind of assay: small-molecule binders of mutant TOR1A in lysate, primary screen, cell lysate, small-molecule microarray, COS7 lysate, 635/667 nm fluorescence (AID 1150).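 Note: score pools 667 nm emission and signal to noise measuring lysate protein binding.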 Particulars: COS7 hTOR1A mutant lysate, 635 nm fluorescence, higher = more signal.
The subject of assay [19] is Sonic hedgehog protein (Shh). Description: small-molecule binders of Shh protein, primary screen, biochemical, small-molecule microarray, 635/667 nm fluorescence (AID 1151).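 Note: Shh protein binding to compounds spotted on small-molecule microarray slides; score combines spot fluorescence intensity with signal-to-noise across triplicate slides.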 The conditions noted are these: small-molecule microarray binding, 635 nm fluorescence; higher = more signal.

Torsin-1A (Homo sapiens), sequence (O14656 whole entry, looked up): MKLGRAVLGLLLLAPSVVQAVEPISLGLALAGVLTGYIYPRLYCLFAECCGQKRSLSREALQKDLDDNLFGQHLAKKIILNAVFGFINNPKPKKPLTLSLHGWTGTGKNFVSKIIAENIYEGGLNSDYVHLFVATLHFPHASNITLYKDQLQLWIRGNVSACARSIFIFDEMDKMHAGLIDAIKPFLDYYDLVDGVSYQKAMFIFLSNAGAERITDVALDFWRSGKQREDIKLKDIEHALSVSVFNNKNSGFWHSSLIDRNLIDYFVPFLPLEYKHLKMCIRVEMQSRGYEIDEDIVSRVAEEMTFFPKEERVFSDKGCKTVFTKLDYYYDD
Focal adhesion kinase 1 (Homo sapiens), sequence (Q05397 whole entry, looked up): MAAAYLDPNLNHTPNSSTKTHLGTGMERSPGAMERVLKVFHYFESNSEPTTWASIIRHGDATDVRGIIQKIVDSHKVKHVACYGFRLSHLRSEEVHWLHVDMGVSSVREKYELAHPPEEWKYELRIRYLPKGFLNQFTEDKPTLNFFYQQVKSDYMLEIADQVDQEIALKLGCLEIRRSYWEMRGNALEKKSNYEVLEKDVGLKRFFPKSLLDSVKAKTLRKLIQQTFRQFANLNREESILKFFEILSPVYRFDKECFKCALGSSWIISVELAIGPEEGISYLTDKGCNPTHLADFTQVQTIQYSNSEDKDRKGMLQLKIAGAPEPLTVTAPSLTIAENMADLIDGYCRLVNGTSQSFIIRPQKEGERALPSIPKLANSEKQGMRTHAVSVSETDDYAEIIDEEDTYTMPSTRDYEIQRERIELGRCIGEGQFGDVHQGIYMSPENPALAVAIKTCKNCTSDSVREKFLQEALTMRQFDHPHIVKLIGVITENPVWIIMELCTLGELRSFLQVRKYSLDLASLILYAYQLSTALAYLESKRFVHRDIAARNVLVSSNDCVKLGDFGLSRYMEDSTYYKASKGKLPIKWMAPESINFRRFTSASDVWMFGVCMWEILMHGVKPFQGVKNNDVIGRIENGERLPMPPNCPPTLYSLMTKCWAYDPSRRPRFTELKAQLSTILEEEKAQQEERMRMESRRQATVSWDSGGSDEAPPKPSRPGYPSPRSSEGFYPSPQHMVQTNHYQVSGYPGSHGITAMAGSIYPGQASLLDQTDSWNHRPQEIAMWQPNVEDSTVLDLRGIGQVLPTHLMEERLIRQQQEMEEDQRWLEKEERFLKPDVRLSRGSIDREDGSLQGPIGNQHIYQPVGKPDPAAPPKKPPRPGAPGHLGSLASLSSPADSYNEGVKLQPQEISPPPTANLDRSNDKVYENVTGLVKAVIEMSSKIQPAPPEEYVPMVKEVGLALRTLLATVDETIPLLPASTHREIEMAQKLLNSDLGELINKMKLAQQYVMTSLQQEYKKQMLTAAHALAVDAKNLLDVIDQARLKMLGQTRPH
Streptavidin (Streptomyces avidinii), sequence (P22629 whole entry, looked up): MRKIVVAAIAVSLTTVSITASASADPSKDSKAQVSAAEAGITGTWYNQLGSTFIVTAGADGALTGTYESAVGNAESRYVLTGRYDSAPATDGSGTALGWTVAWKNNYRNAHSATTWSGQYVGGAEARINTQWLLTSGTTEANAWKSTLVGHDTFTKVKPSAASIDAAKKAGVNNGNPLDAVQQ
Follistatin (Homo sapiens), sequence (P19883 whole entry, looked up): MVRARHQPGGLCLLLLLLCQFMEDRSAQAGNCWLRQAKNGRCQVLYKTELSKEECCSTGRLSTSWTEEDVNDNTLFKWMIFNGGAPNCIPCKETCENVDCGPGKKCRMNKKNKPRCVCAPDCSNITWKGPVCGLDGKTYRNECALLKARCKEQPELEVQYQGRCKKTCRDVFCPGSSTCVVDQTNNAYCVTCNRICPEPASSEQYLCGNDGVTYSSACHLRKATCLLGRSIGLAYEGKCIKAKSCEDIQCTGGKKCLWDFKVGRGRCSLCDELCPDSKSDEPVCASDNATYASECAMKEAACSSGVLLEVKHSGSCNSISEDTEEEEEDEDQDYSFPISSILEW
Fibroblast growth factor 2 (Homo sapiens), sequence (P09038 whole entry, looked up): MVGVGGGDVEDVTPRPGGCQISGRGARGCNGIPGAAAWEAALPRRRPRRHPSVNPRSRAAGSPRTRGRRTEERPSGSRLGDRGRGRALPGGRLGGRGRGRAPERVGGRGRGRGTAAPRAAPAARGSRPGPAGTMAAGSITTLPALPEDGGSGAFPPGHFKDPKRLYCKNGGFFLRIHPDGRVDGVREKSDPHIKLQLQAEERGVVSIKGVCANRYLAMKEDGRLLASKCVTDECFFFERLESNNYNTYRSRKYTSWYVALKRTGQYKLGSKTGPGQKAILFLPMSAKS
Luciferin 4-monooxygenase (Photinus pyralis), sequence (P08659 whole entry, looked up): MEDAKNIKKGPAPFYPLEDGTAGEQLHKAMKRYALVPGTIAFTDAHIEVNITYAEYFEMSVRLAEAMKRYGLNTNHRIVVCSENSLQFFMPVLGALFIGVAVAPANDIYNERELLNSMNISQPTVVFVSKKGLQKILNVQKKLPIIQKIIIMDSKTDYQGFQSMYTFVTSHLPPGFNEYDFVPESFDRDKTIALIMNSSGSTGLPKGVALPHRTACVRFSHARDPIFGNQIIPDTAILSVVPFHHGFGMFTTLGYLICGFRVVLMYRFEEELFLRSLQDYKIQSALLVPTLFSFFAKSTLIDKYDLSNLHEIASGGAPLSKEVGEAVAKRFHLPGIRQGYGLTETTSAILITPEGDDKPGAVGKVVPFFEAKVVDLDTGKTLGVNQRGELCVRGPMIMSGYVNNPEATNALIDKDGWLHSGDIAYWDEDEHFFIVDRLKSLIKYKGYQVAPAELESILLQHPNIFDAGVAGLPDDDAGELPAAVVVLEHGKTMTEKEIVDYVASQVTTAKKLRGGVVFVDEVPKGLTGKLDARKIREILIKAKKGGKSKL

Turning to `O=c1cccc(-c2ccccc2Cl)o1`, the composite z-score in assay [1] was 0.0166; in [2] it was 0.461; in assay [3], 0.678; in assay [4], -0.0231; in [5] it was 0.0968; in [6], -0.488. In addition, the composite z-score is 0.0182 in the assay on Lefty1; -0.0467 in assay [8]; -0.196 in [10]; 0.423 in assay [15]; 0.115 in assay [16]; 0.64 with Torsin-1A (Homo sapiens) [17]. Besides, the composite z-score with Torsin-1A (Homo sapiens) [18] is 0.112; in [19], 0.322. Also, the z-score in [7] is -0.556; in assay [9], 0.294 (inactive); in assay [11], -0.759 (inactive); in assay [12], 0.387 (inactive); in assay [13], 0.285 (inactive); in [14], 0.556 (inactive).

As to `CC(=O)NCCCC[C@@H]1NC(=O)[C@H]2C[C@@H](C(=O)O)[C@@H](c3ccc(O)cc3)N2C1=O`, the composite z-score in assay [1] was 2.26; in assay [2], 1.21; in assay [3], 0.626; in assay [4] it was 0.584; in assay [5] it was 1.32; in assay [6], 1.67. In addition, the composite z-score was determined as 1.45 in the assay with Lefty1; 0.478 in [8]; 0.176 in [10]; 0.481 in assay [15]; 0.0589 in assay [16]; 0.928 in the assay with Torsin-1A (Homo sapiens) [17]. Moreover, the values for the composite z-score (with Torsin-1A (Homo sapiens) [18]; in assay [19]) were 1.69 and 2.02, respectively. For the same compound, the z-score in assay [7] was -0.738; in [9], -3.39 (inactive); in [11], -0.798 (inactive); in assay [12], -0.0331 (inactive); in assay [13] it was 5.71 (inactive); in assay [14] it was 7.82 (inactive).

On to `COC(=O)C(CC#Cc1ccc2c(c1)[C@]1(C(=O)N2)[C@H](c2ccccc2OCCO)N2[C@H](c3ccccc3)[C@H](c3ccccc3)OC(=O)[C@H]2[C@@H]1C(N)=O)C(=O)OC`, for which the composite z-score stood at 1.6 in assay [1]; 1.22 in assay [2]; 0.473 in assay [3]; 0.711 in assay [4]; 0.619 in assay [5]; 0.168 in assay [6]. The composite z-score in the assay on Lefty1 is -0.0878; in assay [8] it was 1.15; in assay [10] it was 0.136; in [15] it was 1.5; in assay [16], 1.26; with Torsin-1A (Homo sapiens) [17], 0.412. The composite z-score with Torsin-1A (Homo sapiens) [18] came to 0.434; in assay [19] it was 0.111. In addition, the z-score in assay [7] is -0.153; in [9], -0.821 (inactive); in [11], -5.98 (inactive); in [12] it was 0.502 (inactive); in assay [13], -0.0515 (inactive); in assay [14], 1.02 (inactive).

With `O=C1O[C@H](c2ccccc2)[C@H](c2ccccc2)N2[C@H]1[C@@H](C(=O)NC[C@H](O)c1ccccc1)[C@]1(C(=O)Nc3ccccc31)[C@H]2c1ccc(O)cc1`, the composite z-score in assay [1] worked out at 0.885; in [2], 0.973; in assay [3], 0.223; in assay [4], 0.141; in [5] it was 1.22; in assay [6], 1.71. The composite z-score was 0.947 with Lefty1; 0.39 in assay [8]; 0.378 in [10]; 0.287 in [15]; -0.128 in assay [16]; 0.643 with Torsin-1A (Homo sapiens) [17]. In addition, the composite z-score with Torsin-1A (Homo sapiens) [18] stood at 0.506; in assay [19], 1.5. Further, the z-score in assay [7] was -0.236; in assay [9], 0.363 (inactive); in [11], -1.1 (inactive); in assay [12], -1.25 (inactive); in [13], -1.29 (inactive); in [14], -0.423 (inactive).

Regarding `OB1C=CCC(CCc2ccccc2)O1` (stereo not given), the composite z-score in [1] was -0.837; in assay [2], -0.692; in [3] it was -0.153; in assay [4], -0.894; in [5] it was 0.0417; in [6], 0.712. Besides, the composite z-score in the assay with Lefty1 is -0.732; in assay [8] it was -0.477; in assay [10], -0.248; in assay [15], -0.492; in assay [16] it was -0.385; in the assay with Torsin-1A (Homo sapiens) [17], -0.459. Also, the composite z-score in the assay with Torsin-1A (Homo sapiens) [18] is -0.643; in assay [19] it was 0.192. Also, the z-score in [7] is 1.13; in assay [9] it was -1.83 (inactive); in assay [11], -2.16 (inactive); in assay [12], -1.35 (inactive); in assay [13], 0.672 (inactive); in assay [14] it was -1.28 (inactive).
